# According to PubChem BioAssay (NCI):
# The panel holds about 79,000 compounds, 15% with a hit somewhere; the sample as a whole holds those more often. A number with no mark means an inactive call. Activity calls are given as the source filed them. Cut-off read from the data, not from the text of the source: active = growth inhibition above about 70%; inactive = the rest.
# Tests used:
# [1] = NCI Yeast Anticancer Drug Screen. Data for the rad50 strain (AID 155);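 note: 0% = growth of vehicle-only cultures of the same strain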; details: S. cerevisiae rad50 strain growth inhibition; at 50.0 µM; active compounds read high
# Summary of the method: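 Relative growth inhibition (compound vs vehicle) was measured in yeast with a defined repair-gene alteration.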
# [2] = NCI Yeast Anticancer Drug Screen. Data for the mec2-1 strain (AID 157); details: S. cerevisiae mec2-1 strain, at 50.0 µM, active compounds read high
# Summary of the method: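 Compounds were applied to mec2-1 yeast cells. Their growth was then compared with that of vehicle-treated cultures to give growth inhibition.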
# [3] = NCI Yeast Anticancer Drug Screen. Data for the sgs1 mgt1 strain (AID 161);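 note: 0% = growth of cultures given vehicle only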; details: S. cerevisiae sgs1 mgt1 strain, at 50.0 µM, active compounds read high
# Summary of the method: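 Compounds are added to genetically altered yeast, and growth is compared with cultures given vehicle alone to give percent inhibition.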
# [4] = NCI Yeast Anticancer Drug Screen. Data for the cln2 rad14 strain (AID 165);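 note: 0% = growth equal to vehicle treated cultures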; details: S. cerevisiae cln2 rad14 strain, at 50.0 µM, active compounds read high
# Summary of the method: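 Strain: cln2 rad14 yeast, altered in cell cycle control and DNA damage repair. Read-out: growth inhibition vs vehicle.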
# [5] = NCI Yeast Anticancer Drug Screen. Data for the bub3 strain (AID 167); details: S. cerevisiae bub3 mutant strain, at 50.0 µM, active compounds read high
# Summary of the method: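 Screening used yeast with an engineered genetic alteration affecting cell cycle control. Compound-exposed cultures were compared with vehicle cultures, and reduced growth was taken as inhibition.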
# [6] = NCI Yeast Anticancer Drug Screen. Data for the mlh1 rad18 strain (AID 175); details: S. cerevisiae mlh1 rad18 strain growth inhibition; at 50.0 µM; active compounds read high
# Summary of the method: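 A repair-deficient yeast strain is exposed to test compound, and growth is scored relative to vehicle-treated controls.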
Compound,growth inhibition [1],growth inhibition [2],growth inhibition [3],growth inhibition [4],growth inhibition [5],growth inhibition [6]
CN(C)c1ccc(C(c2c(O)c3ccc(O)cc3oc2=O)c2c(O)c3ccc(O)cc3oc2=O)cc1,8.4%,7.75%,22.2%,32.7%,3.9%,11.4%
O=C1c2ccccc2C(=O)N1N1CC1c1ccccc1 (stereo unspecified),-8.2%,-36.1%,8.1%,18.2%,6.5%,-1%
CCOP(=O)(OCC)/C(C#N)=C/c1ccco1,-2.55%,-25.4%,-9.65%,21.8%,-16.5%,-21.8%
COC[C@H]1OC(=O)c2coc3c2[C@@]1(C)C1=C(C3=O)[C@@H]2CCC(=O)[C@@]2(C)C[C@H]1OC(C)=O,92.3% (active),93.3% (active),89.4% (active),89.1% (active),86.1% (active),88.8% (active)
Nc1ccc(C(=O)N/N=C/c2ccc(N(CCBr)CCBr)cc2)cc1,42.9%,22.4%,25.5%,1.95%,5.3%,54.2%
NCC(=O)c1ccc(O)c(O)c1,-8.85%,-7.05%,-4.35%,2.8%,16.4%,-8.55%
CN(C)P(=O)(N(C)C)N1CCCCC1,-6.35%,-10.2%,0.3%,-22%,-23.6%,-4.3%
Nn1cnnc1,-12.9%,-7.95%,-9.7%,-9.35%,-3.05%,-16.2%
Nc1cc(Cl)ccc1Cl,1.1%,-11.3%,-19.2%,-24.9%,1.15%,-11.8%
CCCCn1c(C)c(C(=O)OCC)c2cc(OCc3ccc(C(=O)Nn4c(C)ccc4C)cc3)c(Br)cc21,7.1%,-30.7%,-15.5%,-18.6%,-27.4%,-20.1%
CC(Cl)CNC1c2ccccc2CC1O (stereo unspecified),-4.4%,-7.8%,-1.45%,-18.6%,-6.4%,5.45%
COc1cc(C2c3cc4c(cc3C(O)[C@H]3COC(=O)[C@@H]23)OCO4)cc(OC)c1O (stereo partly specified),-36.4%,-28.7%,-28.8%,16.6%,6.55%,-7.9%
CCOP(=O)(Cc1ccc(Cl)cc1)OCC,33.8%,7.9%,17.6%,21.4%,15.2%,8.05%
O=C(O)C(F)F,-16.9%,-1.2%,-18.2%,-31%,-15.3%,-3.15%
O=C1OC(Br)c2ccccc21 (stereo unspecified),-11.4%,-27.7%,-8%,7%,-20.1%,-7.65%
CC(=O)[CH-]C(C)=O.CC(=O)[CH-]C(C)=O.CC(=O)[CH-]C(C)=O.CCC(=O)O.[Zn+2].[Zn],-20.9%,-9.35%,-18.4%,-38%,-0.15%,-26.3%
O=c1n(CC2CS2)c2ccccc2n1CC1CS1 (stereo unspecified),42%,-0.6%,4.9%,-30.4%,-11.1%,-5.3%
CCCCN(CCCC)C(=O)C1C=C2c3cccc4[nH]cc(c34)CC2N(C)C1 (stereo unspecified),-0.85%,-1.3%,-11.2%,-13.2%,6.65%,37.4%
CC(C)(C)N1COC2CCCCC21 (stereo unspecified),17.4%,-3.2%,4.65%,-4.25%,16.4%,14.6%
NC(=O)c1cc(N(CCBr)CCBr)c([N+](=O)[O-])cc1[N+](=O)[O-],17.6%,1.25%,17.6%,14.2%,16.9%,9.3%
COc1cc(C2c3cc4c(cc3[C@@H](OC)[C@H]3COC(=O)C23)OCO4)cc(OC)c1O (stereo partly specified),89.5% (active),90% (active),86.4% (active),85.1% (active),89.3% (active),88.7% (active)

Compound,growth inhibition [1],growth inhibition [2],growth inhibition [3],growth inhibition [4],growth inhibition [5],growth inhibition [6]
COc1ccc2c(c[n+](C)c3c4cc5c(cc4ccc23)OCO5)c1OC,0.2%,-6.25%,5.6%,14%,-6.5%,0.6%
CCOC(=O)/C=C/CP(=O)(OCC)OCC,7.9%,-11.5%,15.2%,11.3%,9.55%,18.2%
[C-]#[O+].[C-]#[O+].[Ir].[O-]c1cccc2cccnc12,-19.2%,-27.6%,-4.6%,12.7%,-13.2%,-4.8%
COc1ccccc1CCN,-23.6%,-5.9%,-14.1%,-14.3%,-21.2%,-29.3%
CCOC(=O)C12CCC(=O)C=C1CN(C)CC2 (stereo unspecified),-2.25%,0.1%,-3.3%,-17.1%,-13.2%,0.8%
C=[CH][Sn]([CH]=C)([c]1ccccc1)[c]1ccccc1,-7.5%,-12.8%,-14.2%,-0.65%,-26.8%,12.3%
C[N+](C)(C)CC1(COC(=O)C(O)(c2ccccc2)c2ccccc2)CCCCC1,-3.5%,6.45%,-16.8%,-7.2%,-2.95%,5.05%
CN(C)C(=O)Sc1ccc(S(=O)(=O)F)cc1[N+](=O)[O-],65.5%,36.9%,76.7% (active),42.5%,34.4%,34.6%
CC1OC(OC2C(O)CC(OC3C(O)CC(OC4CCC5(C)C(CCC6C5CCC5(C)C(C7=CC(=O)OC7)C(O)CC65O)C4)OC3C)OC2C)CC(O)C1O (stereo unspecified),-12.8%,10.6%,-19.1%,-13.1%,-5.45%,27.6%
O[As](O)O.S=C(S)c1ccccc1S,7.55%,-13%,18.7%,28%,1.75%,24.9%
c1ccc(N2CCNCC2)cc1,-11.3%,4.45%,-27.2%,-28.6%,-0.8%,-1.5%
O=C(O)/C=C/c1ccc(S(=O)(=O)F)cc1,36.4%,-16%,16.6%,15.9%,34%,20.6%
[NH2-].[NH2-].[NH2-].[NH2-].[NH2-].[NH2-].[Ru+6],-15.8%,-12.1%,-21.9%,9.4%,-24.1%,-20.8%
O=C(Cc1nc2ccccc2c(=O)n1-c1c(Cl)cccc1Cl)c1ccncc1,2.45%,7.95%,7.1%,-25.6%,-2.95%,18.9%
CN1C(=O)c2ccccc2NC(=O)C12O[C@@H]2c1ccccc1 (stereo partly specified),0.05%,-19.7%,-4.95%,14.3%,-9.7%,-16.9%
CCC1(CCC(C)C)C(=O)NC(=O)N(C)C1=O (stereo unspecified),-6.05%,-1.2%,-1.75%,-19.4%,-11.3%,-4.05%
S=P(N1CCCCC1)(N1CCCCC1)N1CCCCC1,-6.95%,-6.8%,-3.15%,-17.8%,-4.2%,-7.1%
CC(C)NCC(O)c1ccc(Cl)c(Cl)c1 (stereo unspecified),-28.6%,-40%,-14%,7.25%,-27.2%,-33.8%
CCC1c2cc(O)c(OC)cc2CCN1C (stereo unspecified),-7.7%,-0.9%,2.45%,-14.9%,-7.75%,-8%
O=S(=O)(F)c1ccccc1C[P+](c1ccccc1)(c1ccccc1)c1ccccc1,84.2% (active),86% (active),66%,66.7%,82.8% (active),91% (active)
